Measurements: PubChem BioAssay
Unmarked numbers belong to inactive results. Active and inactive are the calls of the source.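 How the source made its calls: active means thallium flux through the channel raised or lowered by more than 3 SD from vehicle-only wells, actives on both sides; inactive means the rest.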

tested on: F380Y; experiment: modulators of BK channel variants, profiling panel, selectivity assay, cell-based, U2OS BacMam, thallium flux, beta subunits (AID 1259406); settings: at 30 µM;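 further: initial slope of Thallos dye fluorescence rise after thallium is added; log ratio against the mean of 0.3% DMSO vehicle wells on the same plate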

`CCOC(=O)c1nn(-c2ccc(C(C)(C)C)cc2)c(=O)c(C#N)c1C` was tested, and the log fold change Tl+ flux was -0.364 (active).
In the case of `O=C(NC(=O)N1CCCCC1)c1cc(Br)cc(Br)c1`, the log fold change Tl+ flux is reported as -0.337 (active).
In the case of `O=S(=O)(Nc1ccccc1SCc1ccc2nonc2c1)c1cccs1`, the log fold change Tl+ flux is reported as -0.159 (active).
In the case of `CCC(=NOc1ccc(C(F)(F)F)cn1)c1ccc(-c2ccccc2F)cc1`, the log fold change Tl+ flux is reported as 0.147 (active).
With `CSc1cc(C(C)(C)C)[nH]n1` the log fold change Tl+ flux was -0.125 (active).

`NC(=O)CN1C(=O)C(=Cc2ccco2)N=C1c1ccccc1` and `NC(=O)c1nnn(-c2ccc([N+](=O)[O-])cc2)c1-c1ccccc1` are within 0.2 log units of each other in log fold change Tl+ flux: -0.0123 for the first, 0.0114 for the second.

`COc1cc(C(F)(F)F)nc2ccc(C#CCOC(=O)Nc3cccc(Cl)c3)cc12` and `CCOC(=O)c1ccc(OCC#Cc2ccc(C(F)(F)F)cn2)cc1` are within 0.2 log units of each other in log fold change Tl+ flux: -0.0208 for the first, -0.0256 for the second.

`Cc1ccc(S(=O)(=O)c2ncsc2SCc2ccc(Cl)cc2Cl)cc1` and `Clc1ccc(Sc2cn[nH]c2-c2ccc3c(c2)OCCO3)cc1` are within 0.2 log units of each other in log fold change Tl+ flux: 0.0356 for the first, -0.025 for the second.

`CN1c2ccsc2C(=O)C(=NNc2cccc(C(F)(F)F)c2)S1(=O)=O` and `NC(C=Cc1cc(C(F)(F)F)cc(C(F)(F)F)c1)=NOC(=O)c1c(F)cccc1F` are within 0.2 log units of each other in log fold change Tl+ flux: -0.0122 for the first, -0.0565 for the second.

`O=C(OCCSc1sccc1[N+](=O)[O-])c1ccc(Cl)cc1` and `O=C(O)c1cccc(CSc2cccs2)c1` are within 0.2 log units of each other in log fold change Tl+ flux: -0.00334 for the first, 0.0692 for the second.

`CC(C)n1c(SCC(=O)c2ccccc2)nc2cc(Cl)ccc21` and `Cc1cc2c(NC(=O)c3ccccc3C(=O)O)cccc2nn1` are within 0.2 log units of each other in log fold change Tl+ flux: -0.0377 for the first, -0.0132 for the second.

`CCSc1n[nH]c(=S)s1` and `Cc1ncc(CSc2nc(C(C)(C)C)cs2)c(CO)c1O` are within 0.2 log units of each other in log fold change Tl+ flux: -0.0724 for the first, -0.0128 for the second.

`Cc1cc(CNCC(O)C(F)(F)F)no1` (stereo not drawn) and `O=C(Nc1ccc(OC(F)(F)F)cc1)OC1CN(C(c2ccccc2)c2ccccc2)C1` are within 0.2 log units of each other in log fold change Tl+ flux: -0.0368 for the first, -0.0399 for the second.

`COc1cccc(N2CC(=O)N(NC(=O)NC3CCCCC3)CC2=O)c1` and `O=C1NC2CC2N1C(=O)OCc1ccccc1` (stereo not drawn) are within 0.2 log units of each other in log fold change Tl+ flux: -0.0108 for the first, 0.0285 for the second.

`Cc1nn(-c2ccccc2)nc1C(=O)NNC(=O)CSCc1cccc2ccccc12` and `O=C(O)C(Cc1ccccc1[N+](=O)[O-])=NNc1ccccc1` are within 0.2 log units of each other in log fold change Tl+ flux: 0.029 for the first, 0.0136 for the second.

`Cc1ccc(S(N)(=O)=O)c(I)c1` and `Cc1c(O)nc2ccccn2c1=O` are within 0.2 log units of each other in log fold change Tl+ flux: 0.00642 for the first, 0.0365 for the second.

`COCCCNC1=C(C#N)C(=O)NC(c2cccs2)S1` (stereo not drawn) and `Cn1cnc([N+](=O)[O-])c1Sc1cccs1` are within 0.2 log units of each other in log fold change Tl+ flux: 0.041 for the first, 0.0486 for the second.

`O=C(CC(=O)NNC(=O)c1ccc(F)cc1)NNC(=O)c1ccc(F)cc1` and `Cc1cc(NS(=O)(=O)c2ccc(NC(=O)c3nccnc3C(=O)O)cc2)no1` are within 0.2 log units of each other in log fold change Tl+ flux: 0.0677 for the first, -0.0365 for the second.

`CN1c2ccccc2C(C)(C)C12C=Cc1cc(Br)cc([N+](=O)[O-])c1O2` (stereo not drawn) and `Cc1cc(-c2nn(C)c(=O)c3ccccc23)cc(C)c1O` are within 0.2 log units of each other in log fold change Tl+ flux: 0.0436 for the first, 0.00104 for the second.

`Cc1cccc(N=Cc2cc(Cl)cc(Cl)c2O)c1C` and `CC(C)(C)c1cc2nc(C(F)(F)F)cc(NN=Cc3ccccc3)n2n1` are within 0.2 log units of each other in log fold change Tl+ flux: 0.049 for the first, 0.0101 for the second.

`Fc1cccc(Cl)c1CSc1nccn1-c1cccnc1` and `CC(C)(C)OC(=O)N1CCC(c2nc(-c3ccc(Cl)s3)cs2)CC1` are within 0.2 log units of each other in log fold change Tl+ flux: 0.00886 for the first, 0.0108 for the second.

`N#CC(CCC(=O)O)(CCC(=O)O)S(=O)(=O)c1ccccc1` and `CC(C)(C)NC(=O)NCCO` are within 0.2 log units of each other in log fold change Tl+ flux: 0.0317 for the first, 0.0116 for the second.

tested on: F380Y/beta1; experiment: as above; settings: at 30 µM

In the case of `CCOC(=O)c1nn(-c2ccc(C(C)(C)C)cc2)c(=O)c(C#N)c1C`, the log fold change Tl+ flux is reported as -0.189 (active).
With `O=C(NC(=O)N1CCCCC1)c1cc(Br)cc(Br)c1` the log fold change Tl+ flux was -0.109 (active).
In the case of `Cc1cc2c(NC(=O)c3ccccc3C(=O)O)cccc2nn1`, the log fold change Tl+ flux is reported as 0.714 (active).
In the case of `CN1c2ccccc2C(C)(C)C12C=Cc1cc(Br)cc([N+](=O)[O-])c1O2` (stereo not drawn), the log fold change Tl+ flux is reported as 0.162 (active).

`O=S(=O)(Nc1ccccc1SCc1ccc2nonc2c1)c1cccs1` and `O=C(O)c1cccc(CSc2cccs2)c1` are within 0.2 log units of each other in log fold change Tl+ flux: -0.065 for the first, 0.0279 for the second.

`NC(=O)CN1C(=O)C(=Cc2ccco2)N=C1c1ccccc1` and `NC(=O)c1nnn(-c2ccc([N+](=O)[O-])cc2)c1-c1ccccc1` are within 0.2 log units of each other in log fold change Tl+ flux: -0.0266 for the first, -0.0124 for the second.

`COc1cc(C(F)(F)F)nc2ccc(C#CCOC(=O)Nc3cccc(Cl)c3)cc12` and `CCOC(=O)c1ccc(OCC#Cc2ccc(C(F)(F)F)cn2)cc1` are within 0.2 log units of each other in log fold change Tl+ flux: 0.0282 for the first, -0.0209 for the second.

`Cc1ccc(S(=O)(=O)c2ncsc2SCc2ccc(Cl)cc2Cl)cc1` and `Clc1ccc(Sc2cn[nH]c2-c2ccc3c(c2)OCCO3)cc1` are within 0.2 log units of each other in log fold change Tl+ flux: -0.0176 for the first, -0.0285 for the second.

`CN1c2ccsc2C(=O)C(=NNc2cccc(C(F)(F)F)c2)S1(=O)=O` and `NC(C=Cc1cc(C(F)(F)F)cc(C(F)(F)F)c1)=NOC(=O)c1c(F)cccc1F` are within 0.2 log units of each other in log fold change Tl+ flux: 0.00552 for the first, 0.0127 for the second.

`O=C(OCCSc1sccc1[N+](=O)[O-])c1ccc(Cl)cc1` and `O=C(O)C(Cc1ccccc1[N+](=O)[O-])=NNc1ccccc1` are within 0.2 log units of each other in log fold change Tl+ flux: -0.009 for the first, 0.0239 for the second.

`CC(C)n1c(SCC(=O)c2ccccc2)nc2cc(Cl)ccc21` and `Fc1cccc(Cl)c1CSc1nccn1-c1cccnc1` are within 0.2 log units of each other in log fold change Tl+ flux: -0.0145 for the first, 0.00855 for the second.

`CCSc1n[nH]c(=S)s1` and `CSc1cc(C(C)(C)C)[nH]n1` are within 0.2 log units of each other in log fold change Tl+ flux: 0.0129 for the first, -0.0178 for the second.

`CCC(=NOc1ccc(C(F)(F)F)cn1)c1ccc(-c2ccccc2F)cc1` and `O=C(Nc1ccc(OC(F)(F)F)cc1)OC1CN(C(c2ccccc2)c2ccccc2)C1` are within 0.2 log units of each other in log fold change Tl+ flux: -0.0225 for the first, -0.0331 for the second.

`Cc1cc(CNCC(O)C(F)(F)F)no1` (stereo not drawn) and `Cc1cc(NS(=O)(=O)c2ccc(NC(=O)c3nccnc3C(=O)O)cc2)no1` are within 0.2 log units of each other in log fold change Tl+ flux: 0.043 for the first, 0.00855 for the second.

`COc1cccc(N2CC(=O)N(NC(=O)NC3CCCCC3)CC2=O)c1` and `O=C1NC2CC2N1C(=O)OCc1ccccc1` (stereo not drawn) are within 0.2 log units of each other in log fold change Tl+ flux: -0.0266 for the first, -0.00537 for the second.

`Cc1nn(-c2ccccc2)nc1C(=O)NNC(=O)CSCc1cccc2ccccc12` and `O=C(CC(=O)NNC(=O)c1ccc(F)cc1)NNC(=O)c1ccc(F)cc1` are within 0.2 log units of each other in log fold change Tl+ flux: 0.0449 for the first, -0.0109 for the second.

`Cc1ccc(S(N)(=O)=O)c(I)c1` and `Cc1c(O)nc2ccccn2c1=O` are within 0.2 log units of each other in log fold change Tl+ flux: 0.0178 for the first, -0.00065 for the second.

`COCCCNC1=C(C#N)C(=O)NC(c2cccs2)S1` (stereo not drawn) and `Cn1cnc([N+](=O)[O-])c1Sc1cccs1` are within 0.2 log units of each other in log fold change Tl+ flux: 0.00355 for the first, 0.0187 for the second.

`Cc1ncc(CSc2nc(C(C)(C)C)cs2)c(CO)c1O` and `CC(C)(C)c1cc2nc(C(F)(F)F)cc(NN=Cc3ccccc3)n2n1` are within 0.2 log units of each other in log fold change Tl+ flux: -0.0261 for the first, 0.0617 for the second.

`Cc1cccc(N=Cc2cc(Cl)cc(Cl)c2O)c1C` and `Cc1cc(-c2nn(C)c(=O)c3ccccc23)cc(C)c1O` are within 0.2 log units of each other in log fold change Tl+ flux: 0.0694 for the first, 0.0146 for the second.

`CC(C)(C)OC(=O)N1CCC(c2nc(-c3ccc(Cl)s3)cs2)CC1` and `CC(C)(C)NC(=O)NCCO` are within 0.2 log units of each other in log fold change Tl+ flux: 0.0589 for the first, -0.0332 for the second.

`N#CC(CCC(=O)O)(CCC(=O)O)S(=O)(=O)c1ccccc1` was tested, and the log fold change Tl+ flux was 0.000152.
